# Data: PubChem BioAssay (EPA / NIEHS)
# Results filed as inconclusive are left out. Some structures have more than one record in an assay (separate samples or runs), and their calls can disagree. Active and inactive are the calls of the source. The calls were made as follows: active = hit-call score of the fitted dose curve at least 0.9, where 1 is the maximum; inconclusive = response in the unintended direction; inactive = score below 0.9.
# Target: Cellular tumor antigen p53 (Homo sapiens) (UniProt P04637)
# Sequence (P04637 whole entry, looked up): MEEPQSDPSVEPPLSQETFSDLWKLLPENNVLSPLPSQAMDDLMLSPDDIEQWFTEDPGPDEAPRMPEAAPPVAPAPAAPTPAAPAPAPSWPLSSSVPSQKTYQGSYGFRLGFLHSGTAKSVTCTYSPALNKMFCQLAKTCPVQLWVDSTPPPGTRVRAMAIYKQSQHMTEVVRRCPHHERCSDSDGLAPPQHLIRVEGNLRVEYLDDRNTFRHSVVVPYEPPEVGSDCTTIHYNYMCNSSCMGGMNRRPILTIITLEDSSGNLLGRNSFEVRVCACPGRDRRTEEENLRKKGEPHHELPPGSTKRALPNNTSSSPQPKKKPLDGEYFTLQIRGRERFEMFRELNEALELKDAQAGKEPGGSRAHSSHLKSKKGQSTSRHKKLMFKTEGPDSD
# Test: TOX21_p53_BLA_p2_ratio: Tox21 HCT-116 p53 Agonism Beta-lactamase Assay, Ratio, Phase 2 (AID 2283592)
# Source text: TOX21_p53_BLA_p2 is a cell-based, single-readout assay that uses HCT116, a human intestinal cell line, […] in a 1536-well plate.TOX21_p53_BLA_p2_ratio is an assay readout measuring reporter gene via receptor activity and designed using inducible reporter (beta lactamase induction) detected with GAL4 b-lactamase reporter gene. The signal is derived from the ratio of cleaved (ch2) to uncleaved (ch1) reporter gene substrate used as the measure of target activity.Data from the assay component TOX21_p53_BLA_p2_ratio was analyzed into 1 assay endpoint. This assay endpoint, TOX21_p53_BLA_p2_ratio, was analyzed in the positive analysis fitting direction relative to DMSO as the negative control and baseline of activity. Using a type of inducible reporter, gain-of-signal activity can be used to understand changes in the reporter gene as they relate to the gene TP53. Furthermore, this assay endpoint can be referred to as a primary readout, because this assay has produced multiple assay endpoints and this ratio serves a reporter gene function to understand target activity. To generalize the intended target to other relatable targets, this assay endpoint is annotated to the DNA binding intended target family, where the subfamily is tumor suppressor.
# Thawing Method: Place 14 mL of pre-warmed thaw medium into a 15 mL of conical tub. Remove the vial of cells to be thawed from liquid nitrogen and thaw rapidly by placing at 37C in a water bath with gentle agitation for 1-2 minutes. Decontaminate the vial by wiping with 70% ethanol before opening in a biological safety cabinet. Transfer the vial contents drop-wise into 14 mL of thaw medium in a sterile 15-mL conical tub. Centrifuge cells at 900 rpm for 4 minutes and resuspend in thaw medium. Transfer contents to the T75 tissue culture flask containing Thaw Medium and place flask in a humidified 37C/5% CO2 incubator. Switch to growth medium at first passage.Propagation Method: Aspirate medium, rinse once in DPBS, add 0.25% Trypsin/EDTA and swirl to coat the cell evenly. Add an equal volume of Growth Medium to inactivate Trypsin after 2-3 minutes incubation at 37C. Centrifuge cells at 900 rpm for 4 minutes and resuspend in growth medium. Cell should be passage or fed at least twice a week.Assay Protocol: Harvest cells from culture in growth medium and resuspend in assay medium. 2.2 Dispense 4000 cells/5 uL/well into 1536-well black/clear bottom plates using a Multidrop dispenser. After the cells were incubated at 37C for 5 hours, 23 nL of compounds dissolved in DMSO were transferred to the assay plate by a PinTool resulting in a 217-fold dilution. Incubate the plates for 16 hours at 37C, 5% CO2. Add 1 uL of 6X LiveBLAzer FRET B/G (CCF4-AM) Substrate Mixture to each well using a BioRAPTR dispenser and incubate the plates at room temperature for 2 hours. Measure fluorescence intensity at 460 and 530 nm emission and 405 nm excitation by an Envision detector. Data is expressed as the ratio of 460nm/530nm emissions. Add 4 uL of Cell-titer Glo to each well using BioRAPTR and incubate the plates at room temperature for 2 hours. Measure fluorescence intensity by a VewLux plate reader.
SMILES,outcome,AC50
Nc1cccc(S(=O)(=O)c2cccc(N)c2)c1,inactive,
CC(C)Oc1ccccc1O,inactive,
OCCOCCOCCOCCO,inactive,
OCCN1CCNCC1,inactive,
CCCCCCCCC,inactive,
c1ccc(CCCc2ccccn2)cc1,inactive,
CN(C)CCOCCN(C)C,inactive,
O=C(O)c1ccc([N+](=O)[O-])cc1,inactive,
O=C(O)CCCCCCCC(=O)O,inactive,
O=C(O)c1cn(-c2ccc(F)cc2)c2cc(N3CCNCC3)c(F)cc2c1=O,inactive,
CCCCCC(CO)CCC (stereo not given),inactive,
CC1(CO)CN(c2ccccc2)NC1=O (stereo not given),inactive,
CC(=O)C(=O)O,inactive,
O=C(O)CCCCC1CCSS1 (stereo not given),inactive,
O=C(O)c1snc(Cl)c1Cl,inactive,
O=C(OCc1ccccc1)C(=O)OCc1ccccc1,inactive,
COc1ccc(Nc2ccccc2)c(C)c1,inactive,
C=CC(C)(O)CCC=C(C)CCC=C(C)C (stereo not given),inactive,
CC(C)c1cccc(O)c1,inactive,

SMILES,outcome,AC50
COc1ccc(O)cc1,inactive,
C=C(C)C(=O)Nc1ccc(Cl)c(Cl)c1,inactive,60.6 µM (active)
CC(C)OP(=O)(CP(=O)(OC(C)C)OC(C)C)OC(C)C,inactive,
C=C(C)C(=O)O[C@H]1C[C@@H]2CC[C@@]1(C)C2(C)C,inactive,
CCC(=O)OCc1ccccc1,inactive,
CCCCCCOC(=O)CC,inactive,
CNC[C@H](O)c1cccc(O)c1,inactive,
Nc1ccc(S(=O)(=O)O)c(N)c1,inactive,
CCCCCCCCCOC(C)=O,inactive,
CCCCCCCCCC=O,inactive,
CN(CCOc1ccc(CC2SC(=O)NC2=O)cc1)c1ccccn1 (stereo not given),inactive,
O=C(O)COCCN1CCN(C(c2ccccc2)c2ccc(Cl)cc2)CC1 (stereo not given),inactive,
O=C1O[C@@H]2[C@@H](O)[C@H](O)O[C@@H]2[C@H]1O,inactive,
ClCCCl,inactive,
O=C(O)c1ccc(C(=O)O)cc1,inactive,
CNC(=O)Oc1ccc2c(c1)[C@]1(C)CCN(C)[C@@H]1N2C,inactive,
O=C[C@@H](O)[C@H](O)[C@H](O)CO,inactive,
COCCCOc1ccnc(CS(=O)c2nc3ccccc3[nH]2)c1C (stereo not given),inactive,
CNCCCC12CCC(c3ccccc31)c1ccccc12,inactive,85.8 µM (active)
